# Inconclusive results are not listed. Entries that show only a call come without a potency. Calls of active or inactive are those of the source. The call rests on the fitted dose curve.
# Experiment: qHTS assay to identify small molecule agonists of the NFkB signaling pathway - cell viability counter screen (AID 1159515); further: nearly all actives have a fitted effect of over 55% in size
# Conditions: NFkB-bla ME-180 viability, CellTiter-Glo luminescence, 5 h; series mostly up to 61 µM
# Source text: National Center for Advancing Translational Sciences [NCATS]
# NIH Chemical Genomics Center [NCGC]
# U.S. Environmental Protection Agency [EPA]
# National Institutes of Environmental Health Sciences [NIEHS]
# National Toxicology Program [NTP]
# U.S. Food and Drug Administration [FDA]
# Transcription factors and their stimulated target gene expression play pivotal roles across many cellular processes including responses to environmental stimuli. Proper regulation of associated pathways is critical to maintain cell health and function. Constitutive activation of transcription factor pathways has been implicated in tumors as it may block cellular functions such as apoptosis and lead to invasion and metastasis. One important transcription factor that stimulates gene expression in response to cytokines, UV radiation, and other stimuli is nuclear factor-kappa B (NFkB). To measure activation of the NFkB pathway, the CellSensor NFkB-bla ME-180 cell line (Life Technologies, Carlsbad, CA) that stably expresses beta-lactamase reporter gene under the regulation of a NF-kB response element was used. This assay allows measurement of the NFkB pathway activity induced by compounds in a ME-180 cell line. This system quantitates NF-kB activity using a FRET-based assay system where beta-lactamase expression disrupts FRET, allowing for fluorescent measurement of activity. This cell line has been used to screen the Tox21 10K compound library and to identify compounds that induce the NFkB pathway activity. The cytotoxicity of the Tox21 compound library against the NFkB-bla ME-180 cell line was tested in parallel by measuring cell viability using the CellTiter-Glo assay in the same wells.
# Tox21 Assay Protocol Summary:
# NFkB-bla ME-180 cells were dispensed at 2,000 cells/6 uL of assay medium per well into black wall/clear-bottom 1536-well plates using a Multidrop Combi (ThermoFisher Scientific, Waltham, MA) dispenser. After the assay plates were incubated at 37 C and 5% CO2 for an overnight, 23 nL of compounds dissolved in DMSO, positive controls or DMSO only was transferred to the assay plate by a Pintool station (Kalypsys, San Diego, CA). The assay plates were incubated at 37 C and 5% CO2 for 5 hr. One uL of LiveBLAzer B/G FRET substrate (Life Technologies) was added using a Flying Reagent Dispenser (Aurora Discovery, San Diego, CA) and the plates were incubated at room temperature for 1.5 hr. Fluorescence intensity (405 nm excitation, 460 nm and 530 nm emissions) was measured using an Envision plate reader (PerkinElmer, Shelton, CT). For cytotoxicity, 3 ul/well of CellTiter-Glo reagent was added into the assay plates using an FRD. After 30 min incubation at room temperature, the luminescence intensity was measured using a ViewLux plate reader (PerkinElmer).
# Potency means the concentration at half of the fitted maximal effect.
row,Compound,Potency
1,Nc1cccc2c1CN(C1CCC(=O)NC1=O)C2=O (stereo not given),inactive
2,CC1CC(OC(=O)C(O)c2ccccc2)CC(C)(C)N1C (stereo not given),inactive
3,C/C=C(/C(=C/C)c1ccc(O)cc1)c1ccc(O)cc1,inactive
4,CC1(C)O[C@@H]2C[C@H]3[C@@H]4C[C@H](F)C5=CC(=O)C=C[C@]5(C)[C@H]4[C@@H](O)C[C@]3(C)[C@]2(C(=O)CO)O1,inactive
5,Clc1cc(Cl)nc(Cl)n1,inactive
6,CCCCCCCCOc1ccc(C(=O)O)cc1,inactive
7,CCCCC(CC)COP(=O)(O)O (stereo not given),inactive
8,CCOC(=O)c1ccc(OCCN2C[C@H](O)[C@@H](O)[C@H](O)[C@H]2CO)cc1,inactive
9,O=C1CCCCCCCCCCOCCCCO1,inactive
10,CC(=O)[C@H]1[C@H](C#N)C[C@H]2[C@@H]3CC=C4C[C@@H](O)CC[C@]4(C)[C@H]3CC[C@@]21C,inactive
11,O=C(CCc1ccc(O)cc1)c1c(O)cc(O)cc1O,inactive
12,Cc1cc(=O)c2c(O)c3c(O)cc(=O)c4c3c3c(cc(O)c1c23)C(C)(C)C=4O,inactive
13,CCCCCCCCN,inactive
14,COc1ccc(OC(=O)N(CC(=O)O)Cc2ccc(OCCc3nc(-c4ccccc4)oc3C)cc2)cc1,inactive
15,CCCCN1CCCC1C(=O)Nc1c(C)cc(C)cc1C (stereo not given),inactive
16,CC=C(Cl)Cl,inactive
17,Cc1ccccc1S,inactive
18,C[C@@H]1CN(CCCn2c3ccccc3c3ccccc32)C[C@H](C)N1,inactive
19,c1csc(SSc2cccs2)c1,inactive
20,CCOc1ccc(Cc2nccc3cc(OCC)c(OCC)cc23)cc1OCC,inactive

row,Compound,Potency
1,CCOC(=O)/C=C/C(=O)OCC,inactive
2,O=C(O)c1ccc(OCCCOc2ccc(C(=O)O)cc2)cc1,inactive
3,CC(C)(C)C(=O)C(=O)O,inactive
4,COC(=O)c1nc(Cl)c(Cl)nc1N,inactive
5,c1cc(N(CC2CO2)CC2CO2)ccc1Cc1ccc(N(CC2CO2)CC2CO2)cc1 (stereo not given),inactive
6,COc1ccccc1Oc1c(NS(=O)(=O)c2ccc(C(C)(C)C)cc2)nc(-c2ncccn2)nc1OCCO,inactive
7,O=C1c2ccccc2C(=O)C1(O)O,inactive
8,COC(=O)C1=C(C)NC(C)=C(C(=O)O[C@@H]2CCCN(Cc3ccccc3)C2)[C@@H]1c1cccc([N+](=O)[O-])c1,inactive
9,CC(=O)c1ccc([N+](=O)[O-])cc1,inactive
10,CCOC(=O)C1=C(C)NC(C)=C(C(=O)OC)C1c1cccc(Cl)c1Cl (stereo not given),inactive
11,O=C(Nc1cccc2c(=O)cc(-c3nn[nH]n3)oc12)c1ccc(OCCCCc2ccccc2)cc1,inactive
12,C[C@H]1c2cccc(O)c2C(O)=C2C(=O)[C@]3(O)C(O)=C(C(N)=O)C(=O)[C@@H](N(C)C)[C@@H]3[C@@H](O)[C@@H]21,inactive
13,Brc1cc2ccccc2c2ccccc12,inactive
14,CC1(C)[C@@H](OC(=O)CCC(=O)O)CC[C@]2(C)[C@H]3C(=O)C=C4[C@@H]5C[C@@](C)(C(=O)O)CC[C@]5(C)CC[C@@]4(C)[C@]3(C)CC[C@@H]12,inactive
15,O=c1cc(-c2ccccc2)oc2ccc3ccccc3c12,54.9 µM (active)
16,O=C1NCCN1CCO,inactive
17,CCC1NC(=O)c2cc(S(N)(=O)=O)c(Cl)cc2N1 (stereo not given),inactive
18,C[C@]1(Cn2ccnn2)[C@H](C(=O)O)N2C(=O)C[C@H]2S1(=O)=O,inactive
19,C/C=C/C=C/C=O,inactive
20,O=C1c2ccccc2C(=O)C1c1nc2ccccc2c(Br)c1O,inactive
